Test results reported in ChEMBL document CHEMBL2218924, “A broad activity screen in support of a chemogenomic map for kinase signalling research and drug discovery” (Biochem J, 2013).

Experiments:
[1] = target: T1, Serine/threonine-protein kinase 3 (Homo sapiens) (UniProt Q13188); conditions: at 1 µM
T1 sequence (whole entry): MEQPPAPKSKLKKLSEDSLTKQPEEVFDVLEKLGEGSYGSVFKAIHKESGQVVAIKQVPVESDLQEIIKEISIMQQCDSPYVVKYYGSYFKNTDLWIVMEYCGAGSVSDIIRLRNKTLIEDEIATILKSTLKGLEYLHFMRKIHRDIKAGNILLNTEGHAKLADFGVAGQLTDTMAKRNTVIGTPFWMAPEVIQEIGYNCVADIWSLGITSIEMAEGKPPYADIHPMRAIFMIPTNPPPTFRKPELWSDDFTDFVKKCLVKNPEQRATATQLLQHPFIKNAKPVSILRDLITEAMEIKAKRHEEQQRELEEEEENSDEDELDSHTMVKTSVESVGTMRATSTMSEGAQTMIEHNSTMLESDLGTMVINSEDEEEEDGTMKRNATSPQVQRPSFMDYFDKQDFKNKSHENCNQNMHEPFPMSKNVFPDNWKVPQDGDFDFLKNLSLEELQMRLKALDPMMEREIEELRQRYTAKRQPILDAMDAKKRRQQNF

[2] = target: T1, Serine/threonine-protein kinase 3 (Homo sapiens); conditions: at 10 µM
[3] = target: Serine/threonine-protein kinase 24 (Homo sapiens) (UniProt Q9Y6E0); conditions: at 1 µM
Sequence of Serine/threonine-protein kinase 24 (Homo sapiens) (Q9Y6E0 whole entry, looked up): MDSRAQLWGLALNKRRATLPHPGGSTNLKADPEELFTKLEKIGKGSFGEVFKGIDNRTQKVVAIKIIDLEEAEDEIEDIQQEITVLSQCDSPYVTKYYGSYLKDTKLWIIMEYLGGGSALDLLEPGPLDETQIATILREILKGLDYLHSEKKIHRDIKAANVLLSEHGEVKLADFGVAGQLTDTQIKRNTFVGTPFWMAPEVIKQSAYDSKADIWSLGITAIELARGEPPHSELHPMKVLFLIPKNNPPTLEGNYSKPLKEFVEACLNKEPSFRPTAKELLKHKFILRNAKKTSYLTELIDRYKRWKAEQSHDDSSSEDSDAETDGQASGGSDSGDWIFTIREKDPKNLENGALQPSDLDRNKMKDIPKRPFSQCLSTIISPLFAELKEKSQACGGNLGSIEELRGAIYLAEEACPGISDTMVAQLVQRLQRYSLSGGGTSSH

[4] = target: Serine/threonine-protein kinase 24 (Homo sapiens) (UniProt Q9Y6E0); conditions: at 10 µM
[5] = target: T2, Tyrosine-protein kinase Mer (Homo sapiens) (UniProt Q12866); conditions: at 1 µM
T2 sequence (whole entry): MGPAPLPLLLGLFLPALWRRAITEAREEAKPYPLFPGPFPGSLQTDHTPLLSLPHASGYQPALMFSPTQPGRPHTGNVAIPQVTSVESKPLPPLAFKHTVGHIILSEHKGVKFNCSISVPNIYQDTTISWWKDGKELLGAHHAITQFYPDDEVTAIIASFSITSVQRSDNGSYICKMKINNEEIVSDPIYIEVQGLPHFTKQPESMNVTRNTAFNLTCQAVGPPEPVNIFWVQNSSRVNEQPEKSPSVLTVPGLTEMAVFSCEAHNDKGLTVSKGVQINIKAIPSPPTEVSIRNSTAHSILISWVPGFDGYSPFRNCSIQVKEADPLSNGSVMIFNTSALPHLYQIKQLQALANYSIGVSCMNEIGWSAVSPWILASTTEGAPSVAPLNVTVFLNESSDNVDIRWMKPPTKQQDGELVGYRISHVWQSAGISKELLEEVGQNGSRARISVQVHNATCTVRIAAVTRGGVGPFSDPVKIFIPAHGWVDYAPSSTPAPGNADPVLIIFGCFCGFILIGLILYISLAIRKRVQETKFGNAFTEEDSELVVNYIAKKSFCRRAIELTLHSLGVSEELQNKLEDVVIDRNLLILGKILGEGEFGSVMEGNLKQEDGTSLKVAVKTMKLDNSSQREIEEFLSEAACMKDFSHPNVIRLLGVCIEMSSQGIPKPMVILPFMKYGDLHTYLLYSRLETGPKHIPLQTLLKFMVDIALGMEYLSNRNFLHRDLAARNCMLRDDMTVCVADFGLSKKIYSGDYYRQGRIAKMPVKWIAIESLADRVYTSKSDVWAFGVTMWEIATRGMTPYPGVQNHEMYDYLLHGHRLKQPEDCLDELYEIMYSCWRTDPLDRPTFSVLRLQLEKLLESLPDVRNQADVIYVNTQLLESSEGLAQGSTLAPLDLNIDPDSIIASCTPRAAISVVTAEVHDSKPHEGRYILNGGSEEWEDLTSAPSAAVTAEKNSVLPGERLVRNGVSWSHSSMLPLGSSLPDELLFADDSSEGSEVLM

[6] = target: T2, Tyrosine-protein kinase Mer (Homo sapiens); conditions: at 10 µM
[7] = target: MAP kinase-interacting serine/threonine-protein kinase 2 (Homo sapiens) (UniProt Q9HBH9); conditions: at 1 µM
Sequence of MAP kinase-interacting serine/threonine-protein kinase 2 (Homo sapiens) (Q9HBH9 whole entry, looked up): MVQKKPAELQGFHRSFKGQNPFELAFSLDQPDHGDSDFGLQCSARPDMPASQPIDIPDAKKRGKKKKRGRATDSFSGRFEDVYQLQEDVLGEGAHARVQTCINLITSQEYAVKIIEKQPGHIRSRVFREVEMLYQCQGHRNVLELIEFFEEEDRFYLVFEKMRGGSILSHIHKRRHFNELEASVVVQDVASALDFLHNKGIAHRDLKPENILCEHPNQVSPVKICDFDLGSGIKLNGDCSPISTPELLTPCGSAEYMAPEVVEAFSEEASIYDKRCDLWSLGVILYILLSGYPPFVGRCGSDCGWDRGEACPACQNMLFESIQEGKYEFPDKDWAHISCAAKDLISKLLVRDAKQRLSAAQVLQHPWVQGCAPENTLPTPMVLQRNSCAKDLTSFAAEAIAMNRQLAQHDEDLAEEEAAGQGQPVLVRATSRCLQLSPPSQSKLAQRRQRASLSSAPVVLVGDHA

[8] = target: MAP kinase-interacting serine/threonine-protein kinase 2 (Homo sapiens) (UniProt Q9HBH9); conditions: at 10 µM
[9] = target: Hepatocyte growth factor receptor (Homo sapiens) (UniProt P08581); conditions: at 1 µM
Sequence of Hepatocyte growth factor receptor (Homo sapiens) (P08581 whole entry): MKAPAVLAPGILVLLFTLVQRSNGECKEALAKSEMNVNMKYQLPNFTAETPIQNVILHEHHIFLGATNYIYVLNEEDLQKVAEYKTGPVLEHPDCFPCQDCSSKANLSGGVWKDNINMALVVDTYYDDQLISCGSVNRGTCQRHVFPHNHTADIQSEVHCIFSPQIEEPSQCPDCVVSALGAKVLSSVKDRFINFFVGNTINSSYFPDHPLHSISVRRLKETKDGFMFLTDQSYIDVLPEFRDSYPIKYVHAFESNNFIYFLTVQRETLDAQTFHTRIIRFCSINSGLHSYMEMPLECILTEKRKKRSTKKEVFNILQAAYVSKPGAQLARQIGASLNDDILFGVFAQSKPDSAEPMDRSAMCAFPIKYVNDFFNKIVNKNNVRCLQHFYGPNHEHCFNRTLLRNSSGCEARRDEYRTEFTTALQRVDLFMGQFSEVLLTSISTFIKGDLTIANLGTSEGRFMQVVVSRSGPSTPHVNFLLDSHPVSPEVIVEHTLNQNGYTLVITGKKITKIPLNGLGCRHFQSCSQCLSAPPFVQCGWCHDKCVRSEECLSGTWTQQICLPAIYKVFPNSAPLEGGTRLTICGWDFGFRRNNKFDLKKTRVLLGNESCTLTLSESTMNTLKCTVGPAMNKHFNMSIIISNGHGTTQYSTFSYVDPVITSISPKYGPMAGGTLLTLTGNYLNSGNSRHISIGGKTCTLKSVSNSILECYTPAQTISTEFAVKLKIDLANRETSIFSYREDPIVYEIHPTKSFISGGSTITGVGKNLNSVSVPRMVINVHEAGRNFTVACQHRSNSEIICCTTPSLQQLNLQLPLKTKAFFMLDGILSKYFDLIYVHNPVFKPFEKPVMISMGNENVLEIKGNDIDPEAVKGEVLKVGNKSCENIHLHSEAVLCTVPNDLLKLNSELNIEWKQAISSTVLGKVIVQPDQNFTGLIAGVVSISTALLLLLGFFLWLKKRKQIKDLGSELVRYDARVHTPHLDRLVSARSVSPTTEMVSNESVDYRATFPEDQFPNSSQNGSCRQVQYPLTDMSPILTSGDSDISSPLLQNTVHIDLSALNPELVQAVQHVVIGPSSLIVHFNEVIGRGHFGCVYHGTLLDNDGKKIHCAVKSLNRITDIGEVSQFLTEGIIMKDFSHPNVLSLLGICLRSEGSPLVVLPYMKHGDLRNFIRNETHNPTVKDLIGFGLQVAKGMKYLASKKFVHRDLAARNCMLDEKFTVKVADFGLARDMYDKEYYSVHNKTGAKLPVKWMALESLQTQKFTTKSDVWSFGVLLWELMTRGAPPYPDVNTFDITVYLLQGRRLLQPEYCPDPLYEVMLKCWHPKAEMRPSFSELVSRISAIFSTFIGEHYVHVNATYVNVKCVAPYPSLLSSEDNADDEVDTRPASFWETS

[10] = target: Hepatocyte growth factor receptor (Homo sapiens) (UniProt P08581); conditions: at 10 µM

SMILES	residual activity [1] [%]	residual activity [2] [%]	residual activity [3] [%]	residual activity [4] [%]	residual activity [5] [%]	residual activity [6] [%]	residual activity [7] [%]	residual activity [8] [%]	residual activity [9] [%]	residual activity [10] [%]
O=C1NC(=O)C(c2cn(CCCO)c3ncccc23)=C1c1cnccn1	92	91	73	57	89	86	76	67		
O=C1NC(=O)c2c1c1c3ccccc3[nH]c1n1cncc21	68	33	56	34	37	21	32	21	146	92
Nc1nc(Nc2ccc(S(N)(=O)=O)cc2)nn1C(=O)c1c(F)cccc1F	34	4	61	6		1	95	66	45	10
CC(C)c1nn(-c2c(Cl)cccc2Cl)c2nc(Cc3ccc(OCCO)cc3)[nH]c(=O)c12	109	78	23	2	98	75	103	102	146	75
CCN(CC)CCNC(=O)c1c(C)[nH]c(/C=C2\C(=O)Nc3ccc(Cl)cc32)c1C	34	2	8	1	7	0	99	45	45	7
CSc1nc(-c2ccc(F)cc2)c(-c2ccnc(NC(C)c3ccccc3)c2)[nH]1 (centres undefined)	101	74	99	78		79		95	125	82
O=C1Cc2c([nH]c3ccc(Br)cc23)-c2ccccc2N1	87	28	65	40	78	28	90	39		
CCCCc1c(-c2ccc(O)cc2)[nH]c2nccnc12	86	45	68	38	73	71	86	76		
Cn1sc(=O)n(Cc2ccccc2)c1=O	98	97	71	70	96	98	97	89	141	95
Oc1cccc(-c2nc(N3CCOCC3)c3oc4ncccc4c3n2)c1			75	74		93			121	133
COc1ccc(CNC(=O)Nc2ncc([N+](=O)[O-])s2)cc1			69	80						
NC(=O)c1cccc(-c2cc(Nc3ccc(OC(F)(F)F)cc3)ncn2)c1			74	93			91	54		
O=S(=O)(c1cccc2cnccc12)N1CCCNCC1						77				
O=C1Nc2ccccc2/C1=C\c1c(Cl)[nH]c2ccccc12			83	67	77	21		70	121	40
O=c1cc(N2CCOCC2)oc2c1ccc1ccccc12			70	82	105	83	100	93		133
O=c1c(-c2ccc(F)cc2)c(-c2ccncc2)[nH]n1-c1ccc(Cl)cc1				79					67	28
COc1ccc(COc2ccc(Cc3cnc(N)nc3N)cc2OC)cc1			61	65			108	100	109	129
CN([C@@H](Cc1ccc(OS(=O)(=O)c2cccc3cnccc23)cc1)C(=O)N1CCN(c2ccccc2)CC1)S(=O)(=O)c1cccc2cnccc12	99								85	114
O=S(=O)(NCCNC/C=C/c1ccc(Br)cc1)c1cccc2cnccc12			78	52		25				
CC(C)N(CCC(=O)c1ccc2ccccc2c1)Cc1ccccc1			62	72				87		79
COc1ccc(Cl)cc1NC(=O)Nc1cc(C)nc2ccccc12			70	83					89	80
O=C(Nc1ccc(Cl)cc1)c1ccccc1NCc1ccncc1			72	77	101	99				
N#C/C(=C\c1ccc(O)c(O)c1)C(=O)NCc1ccccc1			82	65				83	103	73
CC(C)[C@H](CO)Nc1nc(Nc2cc(N)cc(Cl)c2)c2ncn(C(C)C)c2n1		60	78	26	22	2	94	75	74	13
NC(=O)c1ccc(-c2nc(-c3ccc4c(c3)OCCO4)c(-c3ccccn3)[nH]2)cc1			91	82						
NCCNc1ncc(C(N)=O)c(Nc2cccc(C(F)(F)F)c2)n1		77		63	80	26				
NC(=O)Nc1sc(-c2ccc(F)cc2)cc1C(N)=O			38	6	54	9	72	24		
O=C(O)/C=C/c1cc(Br)c(Br)c(Br)c1Br			105	85	104	94	74		93	84
Nc1nccc(-c2c(-c3ccc(F)cc3)ncn2C2CCNCC2)n1			82	82	67	24		82	114	82
